According to PubChem BioAssay (NCI):
Compounds without any hit were thinned out: in the full panel of roughly 83,000, 20% have a hit.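 Cells were grown in 96-well plates and exposed to the test compound at a single concentration for 48 hours; results are reported as percent growth, with values below 10 considered active.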 Values without a mark were called inactive. The source made the active and inactive calls.

How the values were obtained:
Experiment in all cases: NCI-60 one-dose screen, 48 h (100 = growth as untreated, 0 = no growth, -100 = all killed)
Conditions in all cases: 10 µM unless noted
MOLT-4 leukemia = system: MOLT-4 leukemia
SR leukemia = system: SR leukemia
RPMI-8226 leukemia = system: RPMI-8226 leukemia
OVCAR-8 ovarian = system: OVCAR-8 ovarian
OVCAR-5 ovarian = system: OVCAR-5 ovarian
OVCAR-4 ovarian = system: OVCAR-4 ovarian
SK-OV-3 ovarian = system: SK-OV-3 ovarian
IGROV1 ovarian = system: IGROV1 ovarian
OVCAR-3 ovarian = system: OVCAR-3 ovarian
HS 578T breast = system: HS 578T breast
NCI/ADR-RES ovarian = system: NCI/ADR-RES ovarian
T-47D breast = system: T-47D breast
BT-549 breast = system: BT-549 breast
MDA-MB-435 melanoma = system: MDA-MB-435 melanoma
SW-620 colon = system: SW-620 colon
MCF7 breast = system: MCF7 breast
HCT-116 colon = system: HCT-116 colon
KM12 colon = system: KM12 colon
HCC-2998 colon = system: HCC-2998 colon

SMILES	growth (MOLT-4 leukemia)	growth (SR leukemia)	growth (RPMI-8226 leukemia)	growth (OVCAR-8 ovarian)	growth (OVCAR-5 ovarian)	growth (OVCAR-4 ovarian)	growth (SK-OV-3 ovarian)	growth (IGROV1 ovarian)	growth (OVCAR-3 ovarian)	growth (HS 578T breast)	growth (NCI/ADR-RES ovarian)	growth (T-47D breast)	growth (BT-549 breast)	growth (MDA-MB-435 melanoma)	growth (SW-620 colon)	growth (MCF7 breast)	growth (HCT-116 colon)	growth (KM12 colon)	growth (HCC-2998 colon) [%]
Cc1cc(N(CCCl)CCCl)ccc1C=Nc1cccnc1	52.1%	43.9%	78.3%	78.2%	28.2%	80.6%	61.3%	99.2%	87.5%	113%	71.6%	45.3%	86.9%	101%	85.3%	36.5%	77.6%	102%	
Cn1cc(-c2csc(-c3cn(CCCCN4CCCCC4)c4ccc(F)cc34)n2)c2cccnc21	-62% (active)	-44.9% (active)	1.18% (active)	91.8%	103%	87%	100%	71.7%	87.7%	67.9%	81.7%	81.5%	81.1%	-91.1% (active)	-69.9% (active)	-55.9% (active)	94.9%	82.5%	
CC[C@H](C)[C@@H]1OC(=O)C(C)(C)[C@H](O)[C@H](Cc2ccccc2)OC(=O)[C@H](C(C)C)OC(=O)[C@@H](NC(=O)c2cccc(NC=O)c2O)[C@@H](C)OC1=O	37.7%	43.3%	29%	51.3%	103%	28.7%	60.7%	53.6%	48.2%	73.4%	53.4%	33.2%	53.8%	53.2%	60.8%	40%	36.5%	53.5%	
C=CC1=C[C@@H]2[C@@H]3O[C@]4(CC[C@H](O4)[C@@H](C)C[C@@H](O)C3=O)C[C@H](O)C3=NCC[C@@]32CC1	0.671% (active)	2.4% (active)	-15.9% (active)	-12.3% (active)	-24% (active)	-38.8% (active)	-4.99% (active)	-28.4% (active)	-30.7% (active)	-29.6% (active)	-15.3% (active)	-14.6% (active)	-31.9% (active)	-92.9% (active)	-11.3% (active)	-11.8% (active)	-22.8% (active)	-33.4% (active)	
CC(=O)C(c1c(O)c2ccccc2oc1=O)c1cc(=O)oc2c1ccc1ccccc12 (stereo not drawn)	90.2%	92.5%	94%	99.4%	99.4%	101%	94.6%	106%	110%	91.5%	99.6%	84.3%	87.9%	103%	99%	91.3%	92.3%	109%	
COC(=O)C1CCC(NC(=O)c2csc([C@@H](C[C@H](C(C)C)N(C)C(=O)[C@@H](NC(=O)[C@H]3CCCCN3C)C(C)C)OC(C)=O)n2)CC1 (stereo partly drawn)	18.1%	20.1%	25.7%	19.3%	53%	45.3%	20.8%	28.3%	-37.6% (active)	42.6%	11.8%	64.4%	-20.7% (active)	-48.5% (active)	28.1%	19.4%	5.04% (active)	9.7% (active)	
Fc1cccc(NCOOC2(OOCNc3cccc(F)c3)CCCCC2)c1	97.6%	31.5%	99.6%	96.8%	96.2%	98.5%	103%	40.1%	99.3%	104%	77.8%	86.8%	102%	101%	104%		87.3%	94.6%	105
Cc1cc(-c2nc3cc(F)ccc3[se]2)cc(F)c1N	83.6%	23.9%	66.8%	104%	51.2%	63.3%	73.6%	37.3%	87.2%	102%	98.7%	14.2%	84.4%	101%	90.7%	2.88% (active)	71.2%	61.2%	
CC[C@]12C=CCN3CC[C@]4(C(=C(C(=O)OC)C1)Nc1cc(OC)c(OC(C)=O)cc14)[C@@H]32	9.7% (active)	7.64% (active)	7.27% (active)	5.97% (active)	43%	38.6%	2.29% (active)	26.3%	14.1%	46.7%	9.28% (active)	51.4%	3.35% (active)	3.75% (active)	15.8%		12%	9.09% (active)	12.8
c1ccc(Nc2nc(-c3ccccc3)c[se]2)cc1	76.2%	79.6%	86.6%	96.3%	96.7%	75.6%	86.4%	68.8%	93.5%	89.6%	97.3%	6.3% (active)	87.4%	104%	98.8%	61%	86.3%	71.8%	
COc1cccc(C=NC(Cc2cnc[nH]2)C(=O)O)c1O (stereo not drawn)	120%	132%	48.1%	81.1%	85.5%	95.9%	102%	64.8%	102%	122%	98.4%	108%	91.1%	84.2%	102%	93.4%	97.8%	104%	
